Results filed as inconclusive are left out. Unmarked numbers belong to inactive results. Activity calls are given as the source filed them. Calls follow the shape of the dose curve; as a rule, active = well fitted inhibition curve with a large enough effect; inconclusive = small, poorly fitted or top-dose-only effect, or effect the other way; inactive = no such curve, though single readings can be large or run the other way.
Molecular target: Nuclear receptor ROR-gamma (Mus musculus) (UniProt P51450)
Sequence (P51450 whole entry, looked up): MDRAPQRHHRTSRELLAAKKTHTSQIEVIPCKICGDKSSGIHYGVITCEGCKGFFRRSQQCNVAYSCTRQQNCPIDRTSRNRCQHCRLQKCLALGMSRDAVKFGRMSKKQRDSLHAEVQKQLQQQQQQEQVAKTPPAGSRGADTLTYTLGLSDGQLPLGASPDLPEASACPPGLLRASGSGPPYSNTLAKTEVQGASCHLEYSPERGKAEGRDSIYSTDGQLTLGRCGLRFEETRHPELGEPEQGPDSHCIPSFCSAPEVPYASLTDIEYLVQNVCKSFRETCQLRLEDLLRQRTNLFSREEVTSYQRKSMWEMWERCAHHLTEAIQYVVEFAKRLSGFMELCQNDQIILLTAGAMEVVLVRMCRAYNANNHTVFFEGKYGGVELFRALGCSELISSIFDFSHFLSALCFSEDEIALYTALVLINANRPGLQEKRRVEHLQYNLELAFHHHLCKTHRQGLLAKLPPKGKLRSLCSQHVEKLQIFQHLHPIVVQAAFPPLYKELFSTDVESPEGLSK
Assay: Concentration response confirmation assay for inhibitors of ROR gamma transcriptional activity
Settings: Drosophila S2 Gal4-RORgamma UAS-luciferase, 20 h; series mostly up to 46.1 µM; activity change, negative = inhibition: at the top concentration
Source text: NIH Molecular Libraries Probe Production Network [MLPCN] NIH Chemical Genomics Center [NCGC] MLPCN Grant: R03 DA026211-01 Assay Provider: Dan Littman, New York University Assay Overview: The retinoic acid-related orphan receptor (ROR) gamma is a transcription factor that has a central role in the differentiation of Th17 cells, a subset of T helper cells that secrete the inflammatory cytokines IL-17, IL-17F, and IL-22. Th17 cells have been implicated in graft versus host disease, autoimmune disease and asthma. ROR gamma is induced in naive T helper cells in the presence of TGF-beta combined with IL-6, IL-21, or IL-23, and thereafter directs the expression of the Th17 lineage cytokines. To study the mechanism of action of ROR gamma, an insect cell-based assay was screened. This Drosophila Schneider cell line was stably transfected with two vectors: a gene expressing a fusion of the Gal4 DNA binding domain and ROR gamma transactivation domain under the control of the metallothionine promoter and a Photinus luciferase reporter regulated by the Gal4 binding site enhancer, UAS. […] Small molecule inhibitors of ROR gamma activity are detected by a decrease in luciferase reporter activity.
Assay Protocol Summary: For screening, 600 cells in 4 uL/well were dispensed into white solid 1536-well plates (Grenier) using a solenoid-based dispenser. Following transfer of 23 nL compound or DMSO vehicle by a pin tool, the plates were incubated 1 hr at ambient temperature, and 1 uL/well copper sulfate (700 uM final concentration) was added. The plates were centrifuged 15 s at 1000 RPM and incubated 20 hr at ambient temperature. After addition of 1.5 uL Photinus luciferase detection reagent, the plates were incubated 10 min at ambient temperature and then read by an ViewLux (Perkin Elmer) to detect luminescence. Keywords: NIH Roadmap, MLPCN, MLI, MLSMR, qHTS, NCGC, qHTS, nuclear hormone receptor, retinoic acid-related orphan receptor, ROR gamma

| Structure (SMILES) | Potency | activity change, negative = inhibition [%] |
| --- | --- | --- |
| CC(C)(C)S(=O)(=O)c1cnc2c(-c3ccsc3)cnn2c1N | 22.3 µM (active) |  |
| Cc1cc(-c2ccccc2)nc(N2CCC(C(=O)NCc3ccccc3Cl)CC2)n1 |  | -6.36 |
| Cc1sc2ncnc(Sc3nnc4sc5ccccc5n34)c2c1C |  | -0.98 |
| O=C(CN1CCCCCC1)Nc1ccc(S(=O)(=O)N2CCOCC2)cc1 |  | 19.2 |
| CCOC(=O)[C@@H]1[C@H]2COc3cc(OC)ccc3[C@@H]2N2C(=O)N(c3ccc(C)cc3)C(=O)[C@@]12C | 14.1 µM (active) |  |
| CCN(CC(=O)Nc1ccc2c(c1)CCC2)Cc1nc2ccccc2c(=O)[nH]1 | 8.88 µM (active) |  |
| COc1ccc(C(=O)Nc2nc3cc4c(cc3s2)OCCO4)c(OC)c1 | 0.0628 µM (active) |  |
| COc1ccc(C(C#N)N2N=C(C)CC2c2ccccc2)cc1 (stereo not given) |  | 7.28 |
| CCN1CCCc2cc(CN(CCN3CCOCC3)C(=S)Nc3ccccc3C)ccc21 | 9.96 µM (active) |  |
| O=C1NC2=C(C(=O)CCC2)C(c2ccccc2)N1 (stereo not given) |  | 2.63 |
| COc1ccc(C(=O)Nc2ccc(NC(=O)c3cccs3)cn2)cc1 |  | -1.79 |
| CC(C)(C)S(=O)(=O)c1cnc2c(-c3ccc(F)cc3)cnn2c1N | 11.2 µM (active) |  |
| S=c1nc(COc2ccccc2)[nH]c2ccccc12 | 6.28 µM (active) |  |
| COC(=O)c1ccc(Oc2cc(C)nc(-n3nc(C)cc3C)n2)cc1 | 1.58 µM (active) |  |
| CCOC(=O)c1ccc2nc(Nc3nc4ccc(F)cc4s3)sc2c1 | 5.6 µM (active) |  |
| CN(Cc1nc2ccccc2c(=O)[nH]1)Cc1nc2ccsc2c(=O)[nH]1 | 1.41 µM (active) |  |
| O=C(O)c1ccc(/C=N/n2cc(-c3ccccc3)[nH]c2=S)cc1 |  | 11.8 |
| CNc1cc(C(F)(F)F)nc(-c2ccccn2)n1 | 3.97 µM (active) |  |
| CCn1cc(C(=O)O)c(=O)c2cc(F)c(N3CCN(C(=S)NC(=O)c4ccccc4C)CC3)cc21 |  | -24.2 |
| CCOC(=O)c1sc(NC(=O)c2cc3c(s2)CCC(C)C3)nc1C (stereo not given) | 0.0996 µM (active) |  |

| Structure (SMILES) | Potency | activity change, negative = inhibition [%] |
| --- | --- | --- |
| COc1ccc(-c2cc(C(=O)NNC3=NCCC3)c3c(C)nn(-c4ccccc4)c3n2)cc1 | 4.45 µM (active) |  |
| O=C(Cn1c(=O)oc2ccc(Cl)cc21)Nc1ccon1 |  | 11.1 |
| COc1ccc(OCC(=O)NNc2nc3ccccc3s2)cc1 | 14.1 µM (active) |  |
| CCOc1ccc(C(=O)Nc2nc3ccccc3[nH]2)cc1OCC | 11.2 µM (active) |  |
| COc1ccc2oc(=O)c(C(=O)Nc3ccccc3C)cc2c1 | 1.25 µM (active) |  |
| CCOC(=O)c1sc(NC(=O)c2sc(C)nc2C)nc1C |  | 6.4 |
| Cc1cc(NC(=O)CN2CCOCC2)n(-c2nc3ccccc3s2)n1 | 15.8 µM (active) |  |
| CC(=O)c1cccc(N(CC(=O)Nc2ccccc2C(=O)N2CCCC2)S(C)(=O)=O)c1 |  | 0.355 |
| COc1ccc(-n2ncc(Cl)c(Cl)c2=O)cc1 | 8.88 µM (active) |  |
| Cc1cc(C)c2[nH]c(C(=O)Nc3ccc4c(c3)OCO4)cc2c1 | 0.125 µM (active) |  |
| Cc1cc(C)c(S(=O)(=O)NCCn2ccc3ccccc32)c(C)c1 |  | -4.64 |
| COc1ccc(/C=C/C(=O)NC(=S)NCC2CCCO2)cc1 (stereo not given) | 11.2 µM (active) |  |
| CCOc1ccc2nc(NC(=O)c3cnccn3)sc2c1 | 3.15 µM (active) |  |
| Cc1cccc(-c2ocnc2C(=O)Nc2ccccc2NC(=O)c2ccccn2)c1 | 2.23 µM (active) |  |
| O=C(NC(=S)Nc1nc(-c2ccccc2)cs1)c1cncc(Br)c1 | 3.15 µM (active) |  |
| CCOC(=O)C(C(=O)OCC)C(C(=O)OCC)N1CCOCC1 (stereo not given) | 3.15 µM (active) |  |
| O=c1oc2c3c(nn2c2ccccc12)CCCC3 |  | -0.931 |
| Cc1ccccc1NC(=O)CCN1CCN(C)CC1 |  | 8.95 |
| O=S(=O)(c1ccc(NC(=S)N/N=C/c2ccc(Oc3ccccc3)cc2)cc1)N1CCOCC1 | 1.12 µM (active) |  |
| Cc1cc(NCc2ccccn2)n2ncc(-c3ccc(Cl)cc3)c2n1 | 0.199 µM (active) |  |

Source: PubChem BioAssay AID2762 (National Center for Advancing Translational Sciences (NCATS), 2010)
